Assay in all cases: peptide microarray binding signal (635 nm), min-max normalized on array (fraction of array maximum); higher = stronger binding
Experiment [1] addresses T1, HaloTag-ATRX ADD domain (163-292).
T1 chain: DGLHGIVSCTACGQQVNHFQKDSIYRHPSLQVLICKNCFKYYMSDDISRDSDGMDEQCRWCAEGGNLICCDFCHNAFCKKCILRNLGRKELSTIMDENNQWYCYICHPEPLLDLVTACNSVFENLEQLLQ
The method in brief: (§1)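 Triplicate spots of histone 13-mer peptide–cellulose conjugates with a Cy3 tracer were printed on nitrocellulose and probed for 1 h at 4°C with biotin-labelled HaloTag reader fusions (10 nM to 1 μM) plus streptavidin-Alexa Fluor 647 or rabbit histone antibodies (1:10,000 to 1:2,000) plus anti-rabbit Alexa 647. An Axon GenePix 4000B read the 635 nm channel. Binding signal is the spot-triplicate mean intensity after min-max scaling within each library.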

Experiment [2] deals with HaloTag-ING2 PHD (mouse Ing2 200-280). Summed up:
as §1

For experiment [3], the target named is anti-H3K4me3 antibody ab8580. Summed up:
as §1

Experiment [4] addresses anti-H3K9me3 antibody ab8898. The method in brief:
as §1

The mark [5] stands for this setting: peptide region: H4 16-28, peptide modifications: H4R19me1 H4K20ac, binder concentration: 1:2,000 dilution.
[6] abbreviates: peptide region: H4 16-28, peptide modifications: H4R19me1 H4K20ac, binder concentration: 1:10,000 dilution.
[7] abbreviates: peptide region: H4 16-28, peptide modifications: H4R23me1, binder concentration: 1:2,000 dilution.
[8] abbreviates: peptide region: H4 16-28, peptide modifications: H4R19me2a H4K20me2, binder concentration: 1:2,000 dilution.
Setting [9] is: peptide region: H4 16-28, peptide modifications: H4R19me2a H4K20me2, binder concentration: 1:10,000 dilution.
Setting [10] is: peptide region: H4 38-50, peptide modifications: H4K44ac H4R45me1, binder concentration: 1:2,000 dilution.
Where [11] appears, read: peptide region: H4 38-50, peptide modifications: H4K44ac H4R45me1, binder concentration: 1:10,000 dilution.
Setting [12] is: peptide region: H4 16-28, peptide modifications: H4R19me1 H4K20me1, binder concentration: 1:2,000 dilution.
The mark [13] stands for this setting: peptide region: H4 16-28, peptide modifications: H4R19me1 H4K20me1, binder concentration: 1:10,000 dilution.
The mark [14] stands for this setting: peptide region: H4 16-28, peptide modifications: H4R19me2a H4K20ac, binder concentration: 1:2,000 dilution.
Setting [15] is: peptide region: H4 16-28, peptide modifications: H4R19me2a H4K20ac, binder concentration: 1:10,000 dilution.

Results on 6 molecules are retold here after the supplement of paper PMC4022240.

± gives the standard deviation.

With KRHRKVLRDNIQG [H4 16-28 K R H Rme Kac V L R D N I Q G], the “peptide microarray binding signal” value in experiment [1] (peptide region: H4 16-28, peptide modifications: H4R19me1 H4K20ac, binder concentration: 50 nM) was found to be 0.00448 ± 0.00018; in experiment [1] (peptide region: H4 16-28, peptide modifications: H4R19me1 H4K20ac, binder concentration: 500 nM), 0.00967 ± 0.0016; in experiment [2] (peptide region: H4 16-28, peptide modifications: H4R19me1 H4K20ac, binder concentration: 10 nM) it was 0.00627 ± 0.00047; in experiment [2] (peptide region: H4 16-28, peptide modifications: H4R19me1 H4K20ac, binder concentration: 100 nM) it was 0.00609 ± 0.00066; in experiment [3] (setting [5]) it was 0.00468 ± 0.0037; in experiment [3] (setting [6]), 0.00137 ± 1.3e-05. Further, the “peptide microarray binding signal” value in experiment [4] (setting [5]) was 0.000287 ± 2.9e-06; in experiment [4] (setting [6]) it was 0.001557 ± 1.5e-05.

Take KRHRKVLRDNIQG [H4 16-28 K R H R K V L Rme D N I Q G]: the “peptide microarray binding signal” value in experiment [1] (peptide region: H4 16-28, peptide modifications: H4R23me1, binder concentration: 500 nM) was determined as 0.000143 ± 4.6e-06; in experiment [2] (peptide region: H4 16-28, peptide modifications: H4R23me1, binder concentration: 100 nM), 0.000354 ± 4.1e-06; in experiment [3] (setting [7]) it was 0.000132 ± 1.5e-06; in experiment [4] (setting [7]) it was 1.51e-05 ± 1.7e-07.

KRHRKVLRDNIQG [H4 16-28 K R H Rme2a Kme2 V L R D N I Q G]: the “peptide microarray binding signal” value in experiment [1] (peptide region: H4 16-28, peptide modifications: H4R19me2a H4K20me2, binder concentration: 50 nM) is 0.0248 ± 0.0013; in experiment [1] (peptide region: H4 16-28, peptide modifications: H4R19me2a H4K20me2, binder concentration: 500 nM), 0.0149 ± 0.00068; in experiment [2] (peptide region: H4 16-28, peptide modifications: H4R19me2a H4K20me2, binder concentration: 10 nM), 0.0209 ± 0.0011; in experiment [2] (peptide region: H4 16-28, peptide modifications: H4R19me2a H4K20me2, binder concentration: 100 nM), 0.0188 ± 0.00076; in experiment [3] (setting [8]) it was 0.00119 ± 1.7e-05; in experiment [3] (setting [9]), 0.00348 ± 4.9e-05. In addition, the “peptide microarray binding signal” value in experiment [4] (setting [8]) is 0.00113 ± 8.4e-05; in experiment [4] (setting [9]), 0.00427 ± 0.00011.

Consider ARRGGVKRISGLI [H4 38-50 A R R G G V Kac Rme I S G L I], for which the “peptide microarray binding signal” value in experiment [1] (peptide region: H4 38-50, peptide modifications: H4K44ac H4R45me1, binder concentration: 50 nM) is 0.0131 ± 0.00062; in experiment [1] (peptide region: H4 38-50, peptide modifications: H4K44ac H4R45me1, binder concentration: 500 nM), 0.01695 ± 5.7e-05; in experiment [2] (peptide region: H4 38-50, peptide modifications: H4K44ac H4R45me1, binder concentration: 10 nM), 0.0235 ± 0.0022; in experiment [2] (peptide region: H4 38-50, peptide modifications: H4K44ac H4R45me1, binder concentration: 100 nM) it was 0.048 ± 0.0095; in experiment [3] (setting [10]), 0.00338 ± 0.00048; in experiment [3] (setting [11]), 0.00685 ± 0.0005. Besides, the “peptide microarray binding signal” value in experiment [4] (setting [10]) was 0.00296 ± 0.00039; in experiment [4] (setting [11]), 0.00306 ± 4.5e-05.

With KRHRKVLRDNIQG [H4 16-28 K R H Rme Kme V L R D N I Q G], the “peptide microarray binding signal” value turned out to be 0.00552 ± 0.00017 in experiment [1] (peptide region: H4 16-28, peptide modifications: H4R19me1 H4K20me1, binder concentration: 50 nM); 0.01 ± 0.00041 in experiment [1] (peptide region: H4 16-28, peptide modifications: H4R19me1 H4K20me1, binder concentration: 500 nM); 0.00961 ± 0.00044 in experiment [2] (peptide region: H4 16-28, peptide modifications: H4R19me1 H4K20me1, binder concentration: 10 nM); 0.0145 ± 0.0033 in experiment [2] (peptide region: H4 16-28, peptide modifications: H4R19me1 H4K20me1, binder concentration: 100 nM); 0.0027 ± 0.00027 in experiment [3] (setting [12]); 0.002511 ± 2.2e-05 in experiment [3] (setting [13]). Moreover, the “peptide microarray binding signal” value in experiment [4] (setting [12]) is 0.00143 ± 4.1e-05; in experiment [4] (setting [13]), 0.002133 ± 2e-05.

With KRHRKVLRDNIQG [H4 16-28 K R H Rme2a Kac V L R D N I Q G], the “peptide microarray binding signal” value in experiment [1] (peptide region: H4 16-28, peptide modifications: H4R19me2a H4K20ac, binder concentration: 50 nM) came out at 0.003699 ± 3e-05; in experiment [1] (peptide region: H4 16-28, peptide modifications: H4R19me2a H4K20ac, binder concentration: 500 nM) it was 0.006; in experiment [2] (peptide region: H4 16-28, peptide modifications: H4R19me2a H4K20ac, binder concentration: 10 nM), 0.00871 ± 0.00039; in experiment [2] (peptide region: H4 16-28, peptide modifications: H4R19me2a H4K20ac, binder concentration: 100 nM), 0.0218 ± 0.0012; in experiment [3] (setting [14]), 0.000774 ± 2.5e-05; in experiment [3] (setting [15]), 0.00171 ± 3.3e-05. Also, the “peptide microarray binding signal” value in experiment [4] (setting [14]) is 0.0004379 ± 4.2e-06; in experiment [4] (setting [15]), 0.001211 ± 1.2e-05.
